Source: PubChem BioAssay
D1 PAM: human D1 dopamine receptor positive modulation. HEK293 TREx D1 cells, calcium flux, dopamine EC20 potentiation. potentiation, % at 10 µM. hit rate 0.036% among 360,000; in the data active = potentiation above about 30%; also: 0% is about no effect
D3 antag: D3 dopamine receptor (human) antagonism | AID 652054 | max response, negative = inhibition, % | P35462 | hit rate 2.5% among 360,000 | D3R cells, DiscoveRx beta-arrestin luminescence, antagonist mode; stronger effect = lower value; in the data active = max response below about -50%; inconclusive = no clear call, values can overlap the other calls; also: % is scaled to controls: 0 for no effect and ±100 for the full control effect
Target sequence (P35462 whole entry, looked up): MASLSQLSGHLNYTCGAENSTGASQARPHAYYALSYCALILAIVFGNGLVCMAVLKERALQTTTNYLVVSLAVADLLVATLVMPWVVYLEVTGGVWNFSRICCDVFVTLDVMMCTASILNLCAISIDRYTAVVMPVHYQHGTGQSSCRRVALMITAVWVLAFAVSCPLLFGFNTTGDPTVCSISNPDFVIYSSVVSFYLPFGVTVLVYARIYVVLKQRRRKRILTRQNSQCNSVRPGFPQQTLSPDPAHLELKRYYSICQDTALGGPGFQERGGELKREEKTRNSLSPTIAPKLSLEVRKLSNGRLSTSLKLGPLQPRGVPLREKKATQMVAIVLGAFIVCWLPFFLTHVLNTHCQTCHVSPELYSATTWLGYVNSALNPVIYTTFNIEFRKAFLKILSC
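Cells plated overnight at 1500 cells/well, then exposed to library compounds with dopamine controls for 90 minutes at 37 degrees C. DiscoveRx reagent added for 30–60 minutes at room temperature; luminescence read, quantitative HTS format.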
DRD3 agonist: activates the human D3 dopamine receptor; P35462; D3R DiscoveRx beta-arrestin cells, luminescence, 90 min; max activation, %; hit rate 0.58% among 410,000; AID 652048; in the data active = max activation above about 30%; also: 0% is about no effect
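Agonist mode: compounds and dopamine controls were applied to plated cells for 90 min at 37 degrees C after an overnight attachment at 1500 cells/well. Luminescent read-out followed 30 - 60 minutes at room temperature with DiscoveRx detection reagent.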
D1 agonist: agonists of human D1 dopamine receptor. HEK293 T-REx D1 cells, calcium flux, agonist mode. AID 504660. P21728. activation, % at 2 µM. hit rate 1% among 360,000; in the data active = activation above about 30%; also: 0% is about no effect
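Inducible HEK293 T-REx D1 cells, force-coupled to calcium signalling, were plated at 4000 cells/well with tetracycline and held overnight at 30 C. After no-wash calcium dye loading, compound-evoked calcium rise over 180 s flagged agonists.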
D1 antag: antagonists of human D1 dopamine receptor | hit rate 3.2% among 360,000 | AID 504652 | activity change, negative = inhibition, % at 10 µM | HEK293 TREx D1 cells, calcium flux, dopamine EC80; stronger effect = lower value; in the data active = activity change below about -30%; also: % is scaled to controls: 0 for no effect and ±100 for the full control effect
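Using tetracycline-induced force-coupled D1 Hek293 cells and a calcium dye, signals were followed for 180 s after compound, then for 180 s after EC80 dopamine, to detect inhibitors.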
Starred values were filed as active, the others as inactive; u = inconclusive; x = no result given; ! = a repeat was not active. Hits are enriched below; roughly 6% of the tested compounds scored in any of these assays.

SMILES	D1 PAM	D3 antag	DRD3 agonist	D1 agonist	D1 antag
O=C(Nc1c(C(=O)N2CCC(N3CCCCC3)CC2)oc2ccccc12)c1ccc(F)cc1	-2	-12	-10	10	4
COc1ccc(OCC(=O)Nc2c(C(=O)N3CCN(C)CC3)oc3ccccc23)cc1	-18	-6	-6	4	-33*
O=C(NCc1ccc2c(c1)OCO2)c1ccc(CS(=O)(=O)c2ccc(Br)cc2)o1	x	5	0	36*	-25
Cc1ccc(C(=O)NCCN2C3=NC[C@@H](Cc4ccccc4)N3C[C@H]2Cc2ccc(O)cc2)cc1Br	-6	-58*	-15	-4	-14
COc1ccc(CCNC(=O)C(=O)NCC2CCCN2S(=O)(=O)c2ccc(OC)cc2)cc1 (stereo not drawn)	-1	28	34*	1	0
CC(NC(=O)c1ccc(Br)o1)C1CCCO1 (stereo not drawn)	-10	2	5	0	-31*
CC(C)Oc1ccc(CNC(=O)c2sc3ncccc3c2-n2cccc2)cc1	-4	x	-8	16	-11
O=C(Oc1ccc2c(c1)O/C(=C\c1ccncc1)C2=O)c1ccccc1	-1	-22	-5	56*	3
CCCCn1c(=O)c2oc3ccccc3c2n(CC(=O)Nc2cc(C)ccc2C)c1=O	-4	x	4	2	16
O=C(NCC1CCN(Cc2cccc(Cl)c2)CC1)Nc1cc(Cl)ccc1Cl	-1	x	-27	19	12
O=C1c2cccnc2Nc2ccccc2N1CCCF	-3	-10	-4	0	-33*
O=C(CO)[C@@H](O)[C@H](O)[C@@H](O)C(=O)O	x	x	7	x	x
CN(Cc1ccccc1)S(=O)(=O)c1ccc(Cl)nc1	1	20	-1	0	2
CCC(C)(C)c1ccc(OCCCC[n+]2ccc(C)cc2)c(C(C)(C)CC)c1	-8	1	-3	127*	-25
CCN1CCN(Cc2ccccc2NC(=O)Nc2ccc(C)cc2)CC1	4	-30	-17	2	3
Cc1cccc(C(=O)O[C@H]2[C@H](Cc3ccccc3)NS(=O)(=O)[C@H]3CC4C=C[C@]23O4)c1	x	4	12	x	x
CNC[C@H](CC1CCCCC1)NC[C@H](CO)NCCc1cccc(C(F)(F)F)c1	-5	-84*	-35	21	9
CCCCC1C(=O)N(c2ccccc2)N(c2ccc(O)cc2)C1=O (stereo not drawn)	0	-74*	-9	-2	-6
Cc1ccccc1NS(=O)(=O)c1ccc2[nH]cc(C(=O)NC3CCCCC3)c(=O)c2c1	-8	x	4	3	-43*
CCOc1cc(CNCc2ccccn2)ccc1OCC(=O)NC1CCCCC1	1	-89*	-23	2	-10
Cc1cc(-n2c(SCC(=O)NCc3cccs3)nc3n[nH]c(C)c3c2=N)ccc1Cl	-15	3	-8	3	-42*
CCCn1c(C)cc(C(=O)CSc2nc3nc(C)cc(C)n3n2)c1C	-6	-6	14	2	-49*
Cc1ccc(-n2ncc(C(=O)NCCCN3CCc4ccccc4C3)c2C2CCN(C(=O)OC(C)(C)C)CC2)cc1C	1	x	-29	2	12
CN(C(=O)c1cc2c(=O)oc3ccccc3c2s1)c1ccc(F)cc1	3	x	0	1	4
CC[C@H](CC[C@@H](C)[C@H]1CC[C@H]2[C@@H]3CC=C4C[C@@H](O)CC[C@]4(C)[C@H]3CC[C@]12C)C(C)C	x	x	3	x	x
SMILES	D1 PAM	D3 antag	DRD3 agonist	D1 agonist	D1 antag
COCCCOc1cc(C[C@@H](C[C@H](N)[C@@H](O)C[C@H](C(=O)NCC(C)(C)C(N)=O)C(C)C)C(C)C)ccc1OC	x	x	12	x	x
CCOC(=O)c1c(NC(C)=O)c2c3c(sc2n1Cc1cccc(Cl)c1)CCCC3	1	x	-4	-1	7
CC1(C)CC(=O)c2c(O)cc(OCC(=O)Nc3ccc(CCO)cc3)cc2O1	-6	17	34*	10	-8
Cc1cccc(N2CCN(C(=O)c3cccn4c(=O)c5cc(Cl)ccc5nc34)CC2C)c1 (stereo not drawn)	4	x	-2	0	-1
O=C(CSc1ncc(-c2ccc(F)cc2)n1Cc1ccco1)Nc1nccs1	-4	6	16	20	6
Cc1noc(C(=O)Nc2c(C)nn(Cc3ccccc3)c2C)c1Cl	-6	-19	3	1	-51*
Cc1c([N+](=O)[O-])cc(C(=O)Nc2ccc(Cc3ccncc3)cc2)cc1[N+](=O)[O-]	-3	18	7	17	1
CC(=O)c1c(C)oc2c(Br)cc(NS(=O)(=O)c3ccc(Br)cc3)cc12	-8	x	-7	4	-47*
O=C(O)Cn1c(O)c(C=Nc2ccccc2)sc1=S	-5	-63*!	0	0	2
COc1ccc(-c2sc(NC(C)=O)nc2-c2ccccc2)cc1	-11	5	-2	0	-17
O=C(CN1C2CCCC1CC(NC(=O)C1CCCCC1)C2)Nc1ccccc1 (stereo not drawn)	1	2	-8	0	-4
CCO/C(=C/c1sc2ccc(OC)cc2[n+]1CCCS(=O)(=O)[O-])CC	-2	-73*	-1	3	-21
O=C(/C=C/c1ccccc1)N1CCN(CC(O)COc2ccccc2)CC1 (stereo not drawn)	-3	-71*	-10	1	11
CCOC(=O)C1=C(C)N=c2s/c(=C\c3ccc(OCC(=O)O)cc3)c(=O)n2C1c1ccc(Cl)cc1 (stereo not drawn)	-5	19	5	38*	2
COc1ccc(OC)c(NC(=O)c2csnn2)c1	3	x	2	-1	3
COc1ccc(-c2nc3ccc(NS(=O)(=O)c4ccc(Cl)cc4)cc3o2)cc1	-1	x	1	2	2
COc1ccccc1NC(=S)NC(=O)Cc1ccc(Cl)cc1	-6	29	2	57*	-43*
COc1ccc(C(=O)Nc2nnc(SCc3cc(=O)c4cc(C)ccc4[nH]3)s2)cc1OC	-3	x	1	-1	3
CCOc1ccccc1Nc1ccc2cc(S(=O)(=O)N3CCCCC3)ccc2n1	-7	x	-7	2	12
Cc1ccccc1N1C(=O)CC(Sc2nnc(-c3ccccc3)o2)C1=O (stereo not drawn)	-3	-79*	-11	3	-2
CCOc1ccc(NC(=O)CSc2oc(-c3ccco3)nc2S(=O)(=O)c2ccc(Cl)cc2)cc1	2	x	-11	25	3
O=C(Nc1cccc(S(=O)(=O)NC2=NCCCCC2)c1)c1cc(-c2ccccc2Cl)nc2ccccc12	-10	14	5	5	-36*
Cc1cc(Cl)c(OCCCN2CCCCC2)c(Br)c1	-6	-2	-25	8	4
CC(C)c1ccc(NS(=O)(=O)c2ccc3[nH]cc(C(=O)NCC4CCCO4)c(=O)c3c2)cc1 (stereo not drawn)	-1	x	0	15	14
Cc1ccccc1NC(=O)Cn1nc(C(F)(F)F)cc1C1CC1	0	1	-4	3	3
NC(c1csc(Nc2ccc(C(F)(F)F)cn2)n1)C1CCCCC1 (stereo not drawn)	x	-53*	-13	x	x
